From PubChem BioAssay (NCATS) come the findings set out here.

The structures appear in SMILES notation. Where “and” joins values, the source holds several entries; their conditions need not be identical. Equal entries are not always repeated. Inconclusive results are not listed. Calls of active or inactive are those of the source. Unless noted, calls follow the shape of the dose curve; as a rule, active = well fitted curve in the direction sought with a large enough effect; inconclusive = small, poorly fitted or top-dose-only effect, or another doubt; inactive = no such curve, though single readings can be large; an effect the other way counts as inactive or inconclusive.

Assay [1] in a line: Primary qHTS for small molecule stabilizers of the endoplasmic reticulum resident proteome: Secreted ER Calcium Modulated Protein (SERCaMP) assay (AID 1508630). Also: % is scaled to controls: 0 for no effect and ±100 for the full control effect. A digest of the protocol: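 GLuc-SERCaMP-expressing SH-SY5Y cells, pretreated 16 h with compound, are challenged with thapsigargin to empty ER calcium stores; after 4 h, coelenterazine is added directly to the medium and luminescence is imaged.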
In general terms: qHTS replaces the single test concentration by a dilution series.

Assay [2] can be described thus: A High-Content qHTS Against Drug Library for the Identification of Small Molecules that Inhibit DYT1 Early Onset Primary Dystonia-Associated Cell Pathology (AID 1645839; calls by dose curve). A digest of the protocol:
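Readout: %pathology, the punctate EGFP-TorsinA distribution from imaging, as the primary channel and cell count as the toxicity counterscreen. HEK293 Flp-In cells expressing delE TorsinA were induced with tetracycline and treated with compound for 48 h.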

The target of assay [3] is Papain (Carica papaya) (UniProt P00784). Description: Primary qHTS assay for inhibitors of the protease papain (AID 1645873).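 Also: papain turnover of Z-FR-AMC read as the AMC fluorescence gain over 10 min.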 Also: potency is read from the fitted curve at half-maximal effect. As to activity change, negative = inhibition: % is scaled to controls: 0 for no effect and ±100 for the full control effect.
Assay [4] in a line: Primary qHTS for inhibitors of nuclear receptor binding SET domain protein 2 (NSD2) in an isogenic RCH-ACV NSD2 p.E1099K mutant (9B) (AID 1645876). Also: nearly all actives have a fitted effect of over 70% in size. Also: potency is read from the fitted curve at half-maximal effect.
Assay [5] can be described thus: Primary qHTS for inhibitors of nuclear receptor binding SET domain protein 2 (NSD2) in an RCH-ACV wild type WT cells (2C) (AID 1645877). Also: nearly all actives have a fitted effect of over 70% in size. Also: potency is read from the fitted curve at half-maximal effect.
Assay [6] concerns the target Cytochrome P450 2C9 (Homo sapiens) (UniProt P11712). The assay can be described thus: Cytochrome P450 family 2 subfamily C member 9 (CYP2C9) small molecule antagonists: luciferase biochemical (cell-free) qHTS assay (AID 1645842; active = well fitted curve in the direction sought with a large enough effect in the repeat runs; an effect the other way counts as inactive or inconclusive; also: nearly all actives have a fitted effect of over 55% in size; also: potency is read from the fitted curve at half-maximal effect; as to activity change, negative = inhibition: % is scaled to controls: 0 for no effect and ±100 for the full control effect). The method, boiled down: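 Luminescence, after 20 min with luciferin detection reagent, reflected CYP2C9 turnover during a 1 h NADPH-driven reaction at 37C. Enzyme-substrate mix contained 0.4% bovine serum albumin and was preincubated with compound 10 min at room temperature.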

The target in assay [7] is Cytochrome P450 2D6 (Homo sapiens) (UniProt P10635). Description: Cytochrome P450 family 2 subfamily D member 6 (CYP2D6) small molecule antagonists: luciferase biochemical (cell-free) qHTS assay (AID 1645840; active = well fitted curve in the direction sought with a large enough effect in the repeat runs; an effect the other way counts as inactive or inconclusive; also: nearly all actives have a fitted effect of over 55% in size; also: potency is read from the fitted curve at half-maximal effect). A digest of the protocol:
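P450-Glo luminescent screen: recombinant CYP2D6 enzyme–proluciferin substrate mix preincubated with compound 10 min at room temperature, then NADPH regeneration added for 1 h at room temperature. Detection reagent added for 20 min; luciferin light read as relative luminescence units.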

Assay [8] concerns the target Rap guanine nucleotide exchange factor 3 (Homo sapiens) (UniProt O95398). Description: Confirmatory qHTS for antagonist of cAMP-regulated guanine nucleotide exchange factor 3 (EPAC1) (AID 1645880).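 Also: plate controls were DMSO only for no effect and full effect of the ATA control for full effect; nearly all actives have a fitted effect of over 55% in size.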 The method, boiled down: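 Nucleotide exchange uses 100 nM EPAC1, 250 nM RAP1B-BODIPY-GDP and 50 uM GDP, with compounds in a concentration-titration series. After 5 min at room temperature, fluorescence (480 nm ex/540 nm em) is read every 5 min for 30 min. Data are normalized to control ATA and DMSO.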

Assay [9] has the same target. The assay can be described thus: Confirmatory qHTS for agonist of cAMP-regulated guanine nucleotide exchange factor 3 (EPAC1) (AID 1645881).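 Also: EPAC1 catalysed release of BODIPY-GDP from Rap1B seen as fluorescence loss; 100% = effect of cAMP agonist control; nearly all actives have a fitted effect of over 75% in size.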
In assay [10] the target is Rap guanine nucleotide exchange factor 4 (Homo sapiens) (UniProt Q8WZA2). Description: Confirmatory qHTS for agonist of cAMP-regulated guanine nucleotide exchange factor 4 (EPAC2) (AID 1645884).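 Also: nucleotide exchange releases bodipy-GDP from Rap1 and this lowers its fluorescence; % is scaled to controls: 0 for no effect and ±100 for the full control effect; nearly all actives have a fitted effect of over 65% in size.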
Assay [11] addresses Catechol O-methyltransferase (Homo sapiens) (UniProt P21964). The assay can be described thus: Confirmatory Screen for Target Class Profiling of Small Molecule Inhibitors of Methyltransferases (AID 1745852). Conditions: MTase-Glo luminescence, SAH detection, recombinant enzyme; measured here: COMT max response; stronger effect = lower value.
Assay [12] addresses Guanidinoacetate N-methyltransferase (Homo sapiens) (UniProt Q14353). The assay is described as above. Conditions: MTase-Glo luminescence, SAH detection, recombinant enzyme; at 57.3 µM (top of the series).
Assay [13] concerns the target Nicotinamide N-methyltransferase (Homo sapiens) (UniProt P40261). The assay is described as above. Conditions: MTase-Glo luminescence, SAH detection, recombinant enzyme; measured here: NNMT max response; stronger effect = lower value.
The target of assay [14] is Phenylethanolamine N-methyltransferase (Homo sapiens) (UniProt P11086). The assay is described as above. The following applies: MTase-Glo luminescence, SAH detection, recombinant enzyme; measured here: PNMT max response; stronger effect = lower value.
A short description of assay [15]: NCATS anti-infectives library activity on HEK293 viability as a counter-qHTS vs the C. elegans viability qHTS (AID 1745854).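 Also: HEK293 cells exposed to compounds for 24 hr before the viability read; % is scaled to controls: 0 for no effect and ±100 for the full control effect.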 The method, boiled down:
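Compounds were acoustically plated (several concentrations, 1:5, final up to 41.7 uM), then 1500 HEK293 cells added per well and incubated 24 hr at 37C, 5% CO2. CellTiter-Glo was added and luminescence read after 10 min.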

The target of assay [16] is Cytochrome P450 3A4 (Homo sapiens) (UniProt P08684). Description: Cytochrome P450 family 3 subfamily A member 4 (CYP3A4) small molecule antagonists: luciferase qHTS assay (AID 1645841; active = well fitted curve in the direction sought with a large enough effect in the repeat runs; an effect the other way counts as inactive or inconclusive; also: nearly all actives have a fitted effect of over 45% in size). A digest of the protocol:
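P450-Glo CYP3A4 enzyme with proluciferin substrate was preincubated with DMSO-dissolved compounds for 10 min at room temperature. NADPH regeneration solution started a 1 h reaction. Detection reagent stopped it, and luminescence was read after 20 min.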

Assay [17] concerns the target Rap guanine nucleotide exchange factor 4 (Homo sapiens) (UniProt Q8WZA2). The assay can be described thus: Confirmatory qHTS for antagonist of cAMP-regulated guanine nucleotide exchange factor 4 (EPAC2) (AID 1645885). Also: % is scaled to controls: 0 for no effect and ±100 for the full control effect; nearly all actives have a fitted effect of over 25% in size.
For assay [18], the target named is Rap guanine nucleotide exchange factor 3 (Homo sapiens) (UniProt O95398). Description: Counterscreen qHTS for antagonist of cAMP-regulated guanine nucleotide exchange factor 3 (EPAC1) (AID 1645888).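 Also: fluorescence loss as bound BODIPY-GDP is released from Rap1B; % of control where 0% means no effect.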 A digest of the protocol:
(§1)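 Measured: fluorescence of BODIPY-GDP bound to Rap1B, which falls as exchange proceeds. Conditions include 50 uM competing GDP, 5 and 30 min reads, and a later cAMP challenge for antagonist detection.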

The target is the same in assay [19]. The assay can be described thus: Counterscreen qHTS for agonist of cAMP-regulated guanine nucleotide exchange factor 3 (EPAC1) (AID 1645889). Also: % of control where 0% means no effect; nearly all actives have a fitted effect of over 40% in size. A digest of the protocol: as §1
A general note: A counterscreen serves to expose hits that act by an unwanted route or on another target.

Chain of Cytochrome P450 2D6 (Homo sapiens) (P10635 whole entry, looked up): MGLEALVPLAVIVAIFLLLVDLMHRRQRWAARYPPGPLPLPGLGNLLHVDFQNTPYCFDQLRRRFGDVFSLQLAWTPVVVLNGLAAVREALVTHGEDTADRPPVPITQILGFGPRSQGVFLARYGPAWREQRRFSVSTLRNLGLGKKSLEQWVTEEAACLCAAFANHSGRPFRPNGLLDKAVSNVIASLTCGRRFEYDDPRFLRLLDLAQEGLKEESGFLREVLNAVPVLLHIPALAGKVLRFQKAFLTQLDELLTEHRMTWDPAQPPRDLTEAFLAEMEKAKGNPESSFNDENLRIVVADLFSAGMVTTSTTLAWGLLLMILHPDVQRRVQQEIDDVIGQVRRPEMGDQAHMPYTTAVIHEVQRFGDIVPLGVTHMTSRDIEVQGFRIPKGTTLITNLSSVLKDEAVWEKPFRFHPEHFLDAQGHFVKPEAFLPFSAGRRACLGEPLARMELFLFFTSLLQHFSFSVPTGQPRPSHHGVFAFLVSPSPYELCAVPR
Chain of Rap guanine nucleotide exchange factor 4 (Homo sapiens) (Q8WZA2 whole entry, looked up): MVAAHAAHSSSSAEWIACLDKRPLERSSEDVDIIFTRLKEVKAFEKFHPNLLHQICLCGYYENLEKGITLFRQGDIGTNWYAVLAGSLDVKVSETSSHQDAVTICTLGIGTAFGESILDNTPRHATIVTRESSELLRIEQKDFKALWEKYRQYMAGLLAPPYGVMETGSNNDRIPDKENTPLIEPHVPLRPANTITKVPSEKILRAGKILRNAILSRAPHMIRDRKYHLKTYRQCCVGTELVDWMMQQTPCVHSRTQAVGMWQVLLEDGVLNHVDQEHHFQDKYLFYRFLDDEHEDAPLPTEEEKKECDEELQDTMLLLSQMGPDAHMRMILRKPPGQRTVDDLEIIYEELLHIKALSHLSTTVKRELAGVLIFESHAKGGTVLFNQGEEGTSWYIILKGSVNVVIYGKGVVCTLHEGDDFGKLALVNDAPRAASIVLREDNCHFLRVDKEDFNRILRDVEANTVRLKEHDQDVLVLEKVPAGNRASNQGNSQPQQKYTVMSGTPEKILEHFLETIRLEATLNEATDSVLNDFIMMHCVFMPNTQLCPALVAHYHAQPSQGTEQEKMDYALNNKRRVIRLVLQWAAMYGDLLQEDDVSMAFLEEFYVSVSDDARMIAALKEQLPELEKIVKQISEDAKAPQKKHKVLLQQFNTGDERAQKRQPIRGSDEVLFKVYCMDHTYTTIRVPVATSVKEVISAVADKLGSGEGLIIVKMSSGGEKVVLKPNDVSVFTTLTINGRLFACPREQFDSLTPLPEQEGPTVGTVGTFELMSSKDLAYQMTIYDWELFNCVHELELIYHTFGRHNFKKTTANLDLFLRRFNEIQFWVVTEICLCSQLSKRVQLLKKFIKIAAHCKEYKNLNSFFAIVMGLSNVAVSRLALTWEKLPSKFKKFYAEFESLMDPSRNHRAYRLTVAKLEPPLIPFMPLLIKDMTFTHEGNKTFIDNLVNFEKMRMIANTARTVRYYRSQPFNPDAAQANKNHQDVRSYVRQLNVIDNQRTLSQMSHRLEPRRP
Chain of Rap guanine nucleotide exchange factor 3 (Homo sapiens) (O95398 whole entry, looked up): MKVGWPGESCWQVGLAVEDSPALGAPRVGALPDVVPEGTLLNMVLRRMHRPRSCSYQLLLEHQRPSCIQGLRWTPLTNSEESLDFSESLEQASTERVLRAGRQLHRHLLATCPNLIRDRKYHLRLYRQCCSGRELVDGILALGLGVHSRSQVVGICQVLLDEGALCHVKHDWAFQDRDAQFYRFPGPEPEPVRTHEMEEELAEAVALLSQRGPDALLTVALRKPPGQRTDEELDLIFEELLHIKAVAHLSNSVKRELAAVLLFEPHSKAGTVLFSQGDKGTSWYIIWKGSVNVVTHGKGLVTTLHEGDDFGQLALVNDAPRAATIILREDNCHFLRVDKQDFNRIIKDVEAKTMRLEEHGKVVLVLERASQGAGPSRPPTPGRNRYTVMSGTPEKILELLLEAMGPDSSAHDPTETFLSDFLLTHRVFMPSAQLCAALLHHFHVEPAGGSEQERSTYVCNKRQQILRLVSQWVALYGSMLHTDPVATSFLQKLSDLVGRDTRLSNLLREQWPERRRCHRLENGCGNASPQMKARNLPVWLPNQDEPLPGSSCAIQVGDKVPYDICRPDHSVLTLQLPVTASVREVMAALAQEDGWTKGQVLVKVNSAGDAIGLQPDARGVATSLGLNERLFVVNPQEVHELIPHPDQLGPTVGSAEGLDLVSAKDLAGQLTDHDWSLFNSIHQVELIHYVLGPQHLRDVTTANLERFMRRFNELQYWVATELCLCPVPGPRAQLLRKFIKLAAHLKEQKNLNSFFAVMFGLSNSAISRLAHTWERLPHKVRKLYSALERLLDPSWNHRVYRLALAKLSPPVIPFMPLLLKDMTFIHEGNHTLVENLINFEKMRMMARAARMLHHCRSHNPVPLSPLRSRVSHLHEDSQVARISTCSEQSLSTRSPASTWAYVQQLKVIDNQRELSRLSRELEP
Chain of Papain (Carica papaya) (P00784 whole entry, looked up, the tested form may be a part): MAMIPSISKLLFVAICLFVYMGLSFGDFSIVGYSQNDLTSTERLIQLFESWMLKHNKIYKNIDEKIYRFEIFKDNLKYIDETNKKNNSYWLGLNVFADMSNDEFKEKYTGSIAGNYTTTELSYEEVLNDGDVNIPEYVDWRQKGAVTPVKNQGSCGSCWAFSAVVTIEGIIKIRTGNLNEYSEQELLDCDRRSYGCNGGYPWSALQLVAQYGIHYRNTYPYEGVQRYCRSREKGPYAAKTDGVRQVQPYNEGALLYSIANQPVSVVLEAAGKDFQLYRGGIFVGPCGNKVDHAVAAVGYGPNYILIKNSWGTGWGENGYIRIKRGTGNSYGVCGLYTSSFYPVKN
Chain of Cytochrome P450 2C9 (Homo sapiens) (P11712 whole entry, looked up): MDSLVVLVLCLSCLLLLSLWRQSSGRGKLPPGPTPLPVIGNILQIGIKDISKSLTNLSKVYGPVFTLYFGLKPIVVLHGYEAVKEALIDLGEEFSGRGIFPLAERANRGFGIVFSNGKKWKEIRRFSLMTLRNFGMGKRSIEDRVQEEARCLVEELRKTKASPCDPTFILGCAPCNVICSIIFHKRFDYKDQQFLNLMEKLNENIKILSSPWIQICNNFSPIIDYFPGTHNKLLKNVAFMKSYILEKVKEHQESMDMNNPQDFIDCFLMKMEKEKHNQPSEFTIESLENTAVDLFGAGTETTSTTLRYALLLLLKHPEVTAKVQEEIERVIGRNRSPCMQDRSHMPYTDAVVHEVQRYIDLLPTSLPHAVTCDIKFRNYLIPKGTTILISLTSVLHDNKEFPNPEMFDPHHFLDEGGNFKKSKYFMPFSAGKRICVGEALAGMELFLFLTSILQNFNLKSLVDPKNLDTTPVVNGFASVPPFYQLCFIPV
Chain of Phenylethanolamine N-methyltransferase (Homo sapiens) (P11086 whole entry, looked up): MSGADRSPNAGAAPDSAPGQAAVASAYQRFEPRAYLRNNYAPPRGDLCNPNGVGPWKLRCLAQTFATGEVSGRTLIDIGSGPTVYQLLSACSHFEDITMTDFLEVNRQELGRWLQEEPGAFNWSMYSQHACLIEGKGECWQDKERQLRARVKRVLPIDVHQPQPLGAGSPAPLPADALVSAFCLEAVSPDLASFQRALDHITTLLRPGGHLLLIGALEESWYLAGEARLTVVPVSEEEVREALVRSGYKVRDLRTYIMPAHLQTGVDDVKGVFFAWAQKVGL
Chain of Nicotinamide N-methyltransferase (Homo sapiens) (P40261 whole entry, looked up): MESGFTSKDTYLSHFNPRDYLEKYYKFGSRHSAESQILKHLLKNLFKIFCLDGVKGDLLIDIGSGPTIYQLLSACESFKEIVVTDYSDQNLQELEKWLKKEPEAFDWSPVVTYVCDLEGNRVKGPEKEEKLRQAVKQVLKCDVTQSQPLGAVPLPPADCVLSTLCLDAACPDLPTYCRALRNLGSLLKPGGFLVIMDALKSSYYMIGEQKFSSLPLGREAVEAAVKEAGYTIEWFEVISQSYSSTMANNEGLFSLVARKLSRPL
Chain of Cytochrome P450 3A4 (Homo sapiens) (P08684 whole entry, looked up): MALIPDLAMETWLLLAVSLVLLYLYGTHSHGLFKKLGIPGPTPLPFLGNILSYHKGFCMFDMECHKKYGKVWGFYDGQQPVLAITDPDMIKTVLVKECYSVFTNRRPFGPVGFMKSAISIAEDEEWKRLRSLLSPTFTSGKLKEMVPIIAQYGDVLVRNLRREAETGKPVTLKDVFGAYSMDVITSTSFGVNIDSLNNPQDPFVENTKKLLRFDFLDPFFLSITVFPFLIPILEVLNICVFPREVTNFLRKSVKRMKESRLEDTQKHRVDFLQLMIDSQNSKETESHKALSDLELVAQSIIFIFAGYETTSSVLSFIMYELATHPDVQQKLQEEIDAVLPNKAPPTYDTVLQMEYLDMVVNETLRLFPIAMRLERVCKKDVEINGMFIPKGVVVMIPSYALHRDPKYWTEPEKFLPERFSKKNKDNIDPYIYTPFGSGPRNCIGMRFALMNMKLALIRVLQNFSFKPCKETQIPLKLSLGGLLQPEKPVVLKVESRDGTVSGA
Chain of Catechol O-methyltransferase (Homo sapiens) (P21964 whole entry, looked up): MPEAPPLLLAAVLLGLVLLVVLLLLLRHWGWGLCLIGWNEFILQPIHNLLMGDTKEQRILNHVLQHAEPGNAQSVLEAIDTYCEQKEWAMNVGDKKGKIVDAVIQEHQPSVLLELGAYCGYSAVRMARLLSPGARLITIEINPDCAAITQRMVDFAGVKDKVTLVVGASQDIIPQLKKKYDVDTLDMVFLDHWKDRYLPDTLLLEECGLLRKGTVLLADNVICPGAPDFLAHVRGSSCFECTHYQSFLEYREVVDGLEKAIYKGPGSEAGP

As for `NS(=O)(=O)c1cc2c(cc1Cl)NC(C1CC3C=CC1C3)NS2(=O)=O` (stereo not drawn), the Potency result in assay [1], in [2], in assay [3], in assay [4] and in assay [5] was “inactive” in each case.
As to `CCCNC(C)C(=O)Nc1ccccc1C` (stereo not drawn), the Potency result in assay [1], in assay [2], in assay [6], in assay [3], in assay [4] and in assay [5] was “inactive” throughout.
Regarding `CCN(CC)CCNC(=O)c1cc(S(C)(=O)=O)ccc1OC`, the Potency result in [1], in assay [2], in assay [6], in assay [3], in assay [4] and in [5] was “inactive” in each case.
As for `CCCCOCCOCCOCc1cc2c(cc1CCC)OCO2`, the Potency result in assay [1], in assay [2], in assay [4], in assay [5], in assay [9] and in [10] was “inactive” in each case. Further, the Potency in [7] is 1.56 µM (active) and 1.74 µM (active); in [6] it was 340 nM (active) and 123 nM (active). In assay [8], the outcome is “inactive”.
For `CCCCNC(=O)NS(=O)(=O)c1ccc(C)cc1`, the Potency result in assay [1], in assay [2], in assay [7], in assay [3], in assay [4] and in [5] was “inactive” throughout.
For the molecule `CC(=O)OC(C)C[N+](C)(C)C` (stereo not drawn), the Potency entry in assay [1], in assay [2], in assay [6], in [3], in [4] and in assay [5] was “inactive” throughout.
As for `CCN1CCc2nc(N)oc2CC1`, the Potency result in assay [1], in assay [2], in assay [7], in assay [6], in assay [4] and in [5] was “inactive” throughout.
Regarding `C[C@@H](O)[C@H]1C(=O)N2C(C(=O)O)=C(SCCN=CN)C[C@H]12`, the Potency entry in assay [1], in assay [2], in [7], in assay [3], in [4] and in assay [5] was “inactive” each time.
In the case of `c1ccc2c(c1)CCCC2C1=NCCN1` (stereo not drawn), the Potency result in assay [1], in [2], in assay [3], in [4] and in assay [5] was “inactive” throughout.
In the case of `CCCCCCCC/C=C\CCCCCCCC(=O)NCc1ccc(O)c(OC)c1`, the Potency result in [1], in assay [7] and in assay [3] was “inactive” each time. Further, the Potency is 1.1 µM (active) and 1.69 µM (active) in assay [6]; 2.66 µM (active) in assay [4]; 3.35 µM (active) in assay [5].
Take `CCN(CC)CC(=O)Nc1c(C)cccc1C`: the Potency result in assay [1], in assay [2], in assay [3], in [4] and in [5] was “inactive” throughout.
Regarding `CC(=O)[C@@]1(O)CC[C@H]2[C@@H]3CCC4=CC(=O)CC[C@]4(C)[C@H]3CC[C@@]21C`, the Potency entry in assay [1], in [2], in [3], in [4] and in assay [5] was “inactive” throughout.
As for `CCc1c(C)[nH]c2c1C(=O)C(CN1CCOCC1)CC2` (stereo not drawn), the Potency entry in [1], in [2] and in assay [3] was “inactive” in each case. In addition, the activity is 6.21% in [11], -7.58% in assay [13] and 4.21% in assay [14]. For the same molecule, the activity change, negative = inhibition in assay [12] was -2.7%.
Consider `Nc1nc(N)c2nc(-c3ccccc3)c(N)nc2n1`, for which the Potency result in [1] and in [2] was “inactive” throughout. Also, the Potency in assay [3] is 1.12 µM (active); in assay [4], 7.5 µM (active); in assay [5], 9.44 µM (active). Moreover, the outcome in assay [15] is “inactive”.
For the molecule `COCCc1ccc(OCC(O)CNC(C)C)cc1` (stereo not drawn), the Potency entry in assay [1], in assay [2], in assay [3], in [4] and in assay [5] was “inactive” each time.
For `CC(C)(Oc1ccc(CCNC(=O)c2ccc(Cl)cc2)cc1)C(=O)O`, the Potency entry in [1], in [2], in assay [7], in assay [3], in assay [4] and in assay [5] was “inactive” throughout.
Take `C[C@]12CC[C@@H]3c4ccc(O)cc4C[C@@H](CCCCCCCCCS(=O)CCCC(F)(F)C(F)(F)F)[C@H]3[C@@H]1CC[C@@H]2O` (stereo partly drawn): the Potency result in assay [1], in assay [7], in [3], in [4] and in assay [5] was “inactive” each time. In addition, the Potency in assay [6] is 1.38 µM (active).
Consider `O=C1NCN(c2ccccc2)C12CCN(CCCC(c1ccc(F)cc1)c1ccc(F)cc1)CC2`, for which the Potency result in assay [1], in [3], in assay [9] and in assay [10] was “inactive” in each case. For the same molecule, the values for the Potency in [7], in assay [4] and in assay [5] were 0.436 µM (active), 4.22 µM (active) and 2.66 µM (active), respectively. In addition, the outcome in assay [16] was “inactive”.
In the case of `CCN(CC)CCNC(=O)c1ccc(NC(C)=O)cc1`, the Potency result in assay [1], in assay [2], in [6], in [3], in [4] and in assay [5] was “inactive” throughout.
Consider `Cc1ccc(S(=O)(=O)NC(=O)NN2CCCCCC2)cc1`, for which the Potency entry in [1], in assay [2], in assay [3], in assay [4] and in [5] was “inactive” throughout.
Regarding `FC(F)(F)c1ccccc1-n1ccnc1`, the Potency entry in assay [1], in assay [2], in assay [4] and in [5] was “inactive” in each case. The Potency is 3.47 µM (active) in [7] and 13.8 µM (active) in assay [6].
For the molecule `CCCCNc1c(C(=O)OCC)c(C)nc2c1cnn2CC`, the Potency entry in [2] and in assay [3] was “inactive” throughout. Besides, in assay [6], the Potency was 17.4 µM (active).
As for `OCCN1CCN(CC/C=C2/c3ccccc3Sc3ccc(C(F)(F)F)cc32)CC1`, the Potency result in [1], in assay [3], in assay [9], in [10] and in assay [17] was “inactive” in each case. Moreover, the Potency in assay [7] was 6.92 µM (active); in assay [4], 15 µM (active); in [5], 10.6 µM (active). For the same molecule, the outcome in [18] and in assay [19] was “inactive” throughout.
Take `O=C(O)CP(=O)(O)O`: the Potency entry in [2], in assay [7], in assay [6], in assay [3], in [4] and in assay [5] was “inactive” throughout.
Turning to `CNCCC(Oc1ccccc1OC)c1ccccc1` (stereo not drawn), the Potency in [7] was 1.74 µM (active). Besides, the Potency entry in assay [6] and in assay [3] was “inactive” each time.
